The results in this text go back to article PMC7819943, “Rice protein-binding microarrays: a tool to detect cis-acting elements near promoter regions in rice”.

Over roughly 39,000 sequences, “fluorescence intensity (a.u.)” has its median near 4,300; the highest 2% begin near 39,000. Many of the other results were omitted from the sample, so the highest values are more common in it than they were.

This experiment addresses T1, OsSMF1 (Oryza sativa, UniProt Q6ZLB0 1-436).
T1 sequence: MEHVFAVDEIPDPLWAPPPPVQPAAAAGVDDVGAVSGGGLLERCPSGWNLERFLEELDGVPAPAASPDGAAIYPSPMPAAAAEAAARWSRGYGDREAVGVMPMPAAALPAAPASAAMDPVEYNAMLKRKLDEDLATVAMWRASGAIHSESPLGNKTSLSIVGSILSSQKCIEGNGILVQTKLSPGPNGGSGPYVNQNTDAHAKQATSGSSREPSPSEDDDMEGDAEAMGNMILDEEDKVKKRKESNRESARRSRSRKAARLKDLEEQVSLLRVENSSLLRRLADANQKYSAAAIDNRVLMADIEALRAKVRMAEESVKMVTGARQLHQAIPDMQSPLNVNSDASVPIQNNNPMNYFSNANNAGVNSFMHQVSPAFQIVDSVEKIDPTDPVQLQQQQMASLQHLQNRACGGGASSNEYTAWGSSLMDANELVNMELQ
The experiment can be described thus: protein-binding microarray (RPBM); PBS, 2% BSA, 51.3 ng/ul salmon testes DNA, 50 uM zinc acetate, 200 nM TF, 25 C, 1 h; high values mean tight binding. The conditions noted are these: protein: recombinant; tags: N-terminal polyhistidine and DsRed monomer fusion (pET32a); chain copies: 2; label: CyDye5-dUTP incorporated in the synthesized complementary strand; 3' TTTTT single-stranded linker to array surface; dsDNA, one strand shown. Put shortly:
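Binding signal is defined as the fluorescence intensity of each feature in arbitrary units, read on an Axon 4000B scanner. Transcription factors with N-terminal polyhistidine and DsRed fusions came from E. coli BL21-CodonPlus and were purified on Ni–NTA. They were incubated at 200 nM for 1 h at 25 °C on a custom Agilent array that had been made double-stranded with Cy5-dUTP, with 50 µM zinc acetate present, and the array was washed.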
Turning to “AAGAGGATCGCAATCGTGAAAACTTCGCAAGTGTTCAGAACGGAGTCACCTAGTGCAG”, the binding signal is 59100 fluorescence intensity (a.u.).

Take “TTGTGACTTGATTTATCATCAAATGTTCTTTAAACATGACCGGAGTCACCTAGTGCAG”: the binding signal is 3540 fluorescence intensity (a.u.).

Consider “GGAAGAAGGCCGCCGACGCACAACAGAGGCGGCGGCGGGGCGGAGTCACCTAGTGCAG”, for which the binding signal is 3510 fluorescence intensity (a.u.). The value for “CACACATTCGCACCGCCGACGCCGAACAGAACAACAACAACGGAGTCACCTAGTGCAG” was 64700 fluorescence intensity (a.u.); that for “CAACCAATCAATCACATACGTGGACAACTGCAGAAAATGCCGGAGTCACCTAGTGCAG” was 5610 fluorescence intensity (a.u.); that for “AGACAAATAATTCCCTTTGCCATGCCTGTCAGTTAGGGAACGGAGTCACCTAGTGCAG” was 3500 fluorescence intensity (a.u.). As for “CCACAAACCAAACCAACCCAAGATATCCTGATGAACCAAACGGAGTCACCTAGTGCAG”, the figure is 35300 fluorescence intensity (a.u.); as for “TTGGCTTCTTCAACTTACGTTACCCAATGCATTATATTTGCGGAGTCACCTAGTGCAG”, 4300 fluorescence intensity (a.u.).

On to “TTCATATCATATACGTACACGTGGAATAATTTGTAATTATCGGAGTCACCTAGTGCAG”, for which the binding signal was 9010 fluorescence intensity (a.u.). As for “GTAAGTTGAATGATGTCATATATTTAATTTTACGGTAAGTCGGAGTCACCTAGTGCAG”, the figure is 6940 fluorescence intensity (a.u.); as for “TTTCGGGATCCGACACGGGCTGAATCCGGCCCATCCAAACCGGAGTCACCTAGTGCAG”, 37800 fluorescence intensity (a.u.); as for “TAAGAAAACTACAGCTTTATTACTCAAACTTAATATTAACCGGAGTCACCTAGTGCAG”, 39800 fluorescence intensity (a.u.).

Regarding “TGCGCCGATAGCTCCTGTCAACGTGTCACGCGCTGCGCCTCGGAGTCACCTAGTGCAG”, the binding signal is 8650 fluorescence intensity (a.u.). For the sequence “ATTCCAATTCCAGCTCAATGCTGCACGGAATCTCCTCTTCCGGAGTCACCTAGTGCAG”, the binding signal is 4140 fluorescence intensity (a.u.). Turning to “TACCTCTTCAGTACAGCTGCAGCTGCTGACTGCTCACTACCGGAGTCACCTAGTGCAG”, the binding signal is 4340 fluorescence intensity (a.u.). For “CCAGTAATCCTCCTCCTGCTGCCTCAGCTCCTCTTCTGTACGGAGTCACCTAGTGCAG”, the binding signal was 50800 fluorescence intensity (a.u.).

Consider “CACAACTACGTAGACGGGCGTTTGCGGCCGAAAATTTGACCGGAGTCACCTAGTGCAG”, for which the binding signal was 3730 fluorescence intensity (a.u.). For the sequence “CGGTCCGGGCGATTTGACCGGTCAAAAGGCGTGGCCACGACGGAGTCACCTAGTGCAG”, the binding signal was 3850 fluorescence intensity (a.u.). “AAAACGACCGGTTTTGACGTAAATCCACAAGGCGTTATGACGGAGTCACCTAGTGCAG”: the binding signal was 58400 fluorescence intensity (a.u.).

With “CGCCGCCACAACCGCGCGCCGTCACCGCCGCGTGCCGTCACGGAGTCACCTAGTGCAG”, the binding signal is 5070 fluorescence intensity (a.u.). In the case of “CCCACCACACACCCGGCCCCACATGTCATCCACCCATCCACGGAGTCACCTAGTGCAG”, the binding signal was 4500 fluorescence intensity (a.u.). For the sequence “TTCTTTCGTTAGTTCACCAAAGATGGGCATTTTACTAAGACGGAGTCACCTAGTGCAG”, the binding signal is 65000 fluorescence intensity (a.u.). On to “TCTTTTCTAAGTCATGTTAGACCAATAGAGATTTCTCAAACGGAGTCACCTAGTGCAG”, for which the binding signal was 27600 fluorescence intensity (a.u.). In the case of “CATTATCTAAGTTTCTTTACGTCATTATCTTCGTTTAATTCGGAGTCACCTAGTGCAG”, the binding signal is 3230 fluorescence intensity (a.u.).

Consider “TGTGTGCGTGTGTTGTGACTTATGATGTGTTTCTTAAGAACGGAGTCACCTAGTGCAG”, for which the binding signal is 4170 fluorescence intensity (a.u.). For “TCATTAACATCAATATGAATGTGAGAAATGCTAGAATGACCGGAGTCACCTAGTGCAG”, the binding signal was 3240 fluorescence intensity (a.u.). “CTATTGCAAATTGCAATGCTGTATATGCACTTCATTAGAACGGAGTCACCTAGTGCAG”: the binding signal was 54100 fluorescence intensity (a.u.). As for “CTAGATTTATTAATATCGATATGAATGTGGAAAATGCTAGCGGAGTCACCTAGTGCAG”, the binding signal was 18100 fluorescence intensity (a.u.). “GATTCATTTAACAATTATATGAATGTGGGAAATGCTAGAACGGAGTCACCTAGTGCAG”: the binding signal was 44400 fluorescence intensity (a.u.). With “CATGGTAGAAAATTAGATTATGGTGCATTTGCTGCAAATGCGGAGTCACCTAGTGCAG”, the binding signal was 3860 fluorescence intensity (a.u.).

Regarding “TAGAATTTCTCTTCATATAATGCTACGTCATTGCTATATACGGAGTCACCTAGTGCAG”, the binding signal was 10300 fluorescence intensity (a.u.). As for “AATAATTTTCTCATTTTCTTTAACAGAAGATGACAATGCACGGAGTCACCTAGTGCAG”, the binding signal is 34800 fluorescence intensity (a.u.). Take “TTTGAATCAAAGGAATGGATCTTATGGAATCCTATAAAATCGGAGTCACCTAGTGCAG”: the binding signal was 40400 fluorescence intensity (a.u.).

As for “TCCTTCAAGAATCCTATACTTCTTAAATCAGGAACATAATCGGAGTCACCTAGTGCAG”, the binding signal is 8910 fluorescence intensity (a.u.). Take “ATCTTATGGAATCCTATGAAATTCATATGGAATGCCTAATCGGAGTCACCTAGTGCAG”: the binding signal was 65000 fluorescence intensity (a.u.). Consider “TCCAAATCCTATGAAATTCCTATGGAAATCCACGTTGCATCGGAGTCACCTAGTGCAG”, for which the binding signal is 7670 fluorescence intensity (a.u.). As to “CACCACCCTAAATGGAATAAGAAAATTCTTATTTGTGAATCGGAGTCACCTAGTGCAG”, the binding signal is 3440 fluorescence intensity (a.u.). As for “GATTGAATCATATCGTATCCTTTGAAATTCCTATGGAATGCGGAGTCACCTAGTGCAG”, the binding signal was 4120 fluorescence intensity (a.u.).

As to “AGTTCATTATCATCATGTAATGAATCATCATGAATCCAAACGGAGTCACCTAGTGCAG”, the binding signal was 3280 fluorescence intensity (a.u.). As for “CACTTGGTAATTACTTCTACTATGTCATCCTTATCATAATCGGAGTCACCTAGTGCAG”, the binding signal was 3200 fluorescence intensity (a.u.).

Regarding “AGTTCTACTTGAGTTATGTAATGAATCACAATGCCTTCATCGGAGTCACCTAGTGCAG”, the binding signal is 53400 fluorescence intensity (a.u.). As for “TAAGGAGGGTGTTGGGAGGGTGGGAGCTTTGCTTGGGGTGCGGAGTCACCTAGTGCAG”, the binding signal is 3950 fluorescence intensity (a.u.).
